Data taken from PubChem BioAssay AID2314 (National Center for Advancing Translational Sciences (NCATS), 2010).
The whole screen tested about 300,000 compounds, of which about 37,000 (12%) were called active. No stated cut-off is given here; in the data, active means max response mostly above about 13% (no sharp cut-off); inactive means mostly below about 14%. This excerpt belongs to a sample that is enriched for actives.

Test: Cycloheximide Counterscreen for Small Molecule Inhibitors of Shiga Toxin; further: read at 38.3 µM for the half of the compounds with a filed dose; 0% is about no effect
Details: cell reporter, cycloheximide protein synthesis inhibition counterscreen; stronger effect = higher value

Row | SMILES | max response
1 | CCOc1cc(C(C(=O)NCC2CCCO2)N(C(=O)Cn2nnc3ccccc32)c2cccc(OC)c2)ccc1O (centres undefined) | -2.76% (inactive)
2 | Cc1cccc(NC(=O)c2nnn(-c3cccc(C(F)(F)F)c3)c2N)c1 | 19.9% (inactive)
3 | NC1=NC(=O)C(Cc2cccc(Cl)c2)S1 (centres undefined) | 13% (inactive)
4 | CN(C)CCCCCN(C)Cc1cc2ccccc2o1 | -0.524% (inactive)
5 | Cc1cccc(NC(=S)NC(=O)c2ccc(Br)o2)c1 | 34.5% (active)
6 | Cc1ccc(N2C(=O)SC(N(CC(=O)O)c3ccc(C)cc3)C2=O)cc1 (centres undefined) | 5.36% (inactive)
7 | O=C(COc1ccc(S(=O)(=O)Nc2cccc(C(F)(F)F)c2)cc1)N1CCOCC1 | -0.756% (inactive)
8 | COc1ccccc1CCNC(=O)c1cnccn1 | 12.4% (inactive)
9 | Cc1ccccc1NC(=O)c1cc(S(=O)(=O)N2CCOCC2)cs1 | 1.05% (inactive)
10 | C=CCNC(=O)c1ccc2c3n(nc2c1)-c1ccc(C)cc1CO3 | 34.5% (active)
11 | CC1(C)Oc2ccc3ccc(=O)oc3c2/C(=N/O)C1=O | 7.27% (inactive)
12 | COc1ccc(OC)c(S(=O)(=O)N2CCCC(C(=O)NCCc3ccccc3)C2)c1 (centres undefined) | 8.7% (inactive)
13 | O=c1c2ccccc2nnn1CSc1nc2sc3c(c2c(=O)n1CC1CCCO1)CCC3 (centres undefined) | -2.17% (inactive)
14 | CC(=O)CCC(=O)c1ccc2ccccc2c1 | 48.4% (active)
15 | CCC(C)N1C(=S)SC(C)(C)C1N(O)C(=O)NC1CCCCC1 (centres undefined) | -3% (inactive)
16 | Cc1cccc(NC(=O)CSCC(=O)Nc2nnc(C3CC3)s2)c1 | 6.4% (inactive)
17 | Cn1c(CCN2CCCCCC2)nc2cc(NC(=O)Nc3ccccc3)ccc21 | 59.7% (active)
18 | CC(C)(C)c1ccc(/C=C/C(=O)NC2CCS(=O)(=O)C2)cc1 (centres undefined) | 5.09% (inactive)
19 | CCOC(=O)Cc1csc(NC(=O)CSc2ccc(Br)cc2)n1 | -1.14% (inactive)
20 | CCOc1ccc(S(=O)(=O)Nc2nc3cc(OC)ccc3s2)cc1 | -4.35% (inactive)
21 | Cc1cccc2cc3c(N)c(C(=O)N4CCCc5ccccc54)sc3nc12 | -2.83% (inactive)
22 | COc1ccc(CC(=O)Nc2ccccc2NC(=O)c2ccco2)cc1OC | 6.8% (inactive)
23 | O=C(NCCCn1ccnc1)C1CCCN(S(=O)(=O)c2cc(Cl)ccc2Cl)C1 (centres undefined) | -4.82% (inactive)
24 | C=CCNc1nc(C)nc(OC)n1 | -3.36% (inactive)

Row | SMILES | max response
25 | CN(Cc1cccnc1)C(=O)c1cc(COc2ccc3ncccc3c2)on1 | 7.18% (inactive)
26 | COc1ccc(C2CC(c3cccs3)=NN2c2ccc(F)cc2)cc1OC (centres undefined) | 15.3% (inactive)
27 | CCc1nc(N2CCN(c3nc(C)cc(C)n3)CC2)c2oc3ccccc3c2n1 | 2.99% (inactive)
28 | COc1ccc(S(=O)(=O)N2CCOC2CNC(=O)C(=O)NCc2ccncc2)cc1OC (centres undefined) | -2.13% (inactive)
29 | Cc1[nH]c(C)c(S(=O)(=O)N2CCN(c3cccc(C(F)(F)F)c3)CC2)c1C(=O)N1CCCC1 | -5.38% (inactive)
30 | O=C(Oc1cccnc1)c1cc2ccccc2oc1=O | -1.97% (inactive)
31 | CC(=O)Nc1ccc(S(=O)(=O)Nc2cc(C)cn(Cc3ccc(C)cc3)c2=O)cc1 | 10.7% (inactive)
32 | COc1ccc(NC(=O)c2c(C)oc3c2CCCC3)cc1 | 23.1% (active)
33 | COc1ccc(OC)c(NC(=O)Cc2cccs2)c1 | 5.9% (inactive)
34 | O=C(C(=O)N1CCc2ccccc2C1)N1CCc2ccccc2C1 | -2.04% (inactive)
35 | COc1cc(/C=N/N2CCN(c3ccccc3)CC2)ccc1OC(C)=O | 15.1% (inactive)
36 | CC(=O)c1ccc(-c2nnc(CCC(=O)N(C)Cc3cnc4ccccn34)o2)s1 | 8.64% (inactive)
37 | COc1ccc(/C=N/Nc2ncnc3sc4c(c23)CCCC4)cc1O | 27.5% (active)
38 | O=C(/C=C\c1ccc2c(c1)OCO2)NC1(C(=O)Nc2ccc3c(c2)OCCO3)CCCCC1 | -4.38% (inactive)
39 | Cc1ccc(NC(=O)c2nc[nH]c2C(=O)N[C@@H](CCCCNC(=O)OC(C)(C)C)C(=O)OC(C)(C)C)cc1 | -3.36% (inactive)
40 | Cc1ccc2[nH]cc(CCNC(=O)C3CCCCC3)c2c1 | 0.628% (inactive)
41 | COc1ccc(-c2csc3nc(-c4ccccc4F)oc(=O)c23)cc1OC | -1.13% (inactive)
42 | COc1ccccc1OCCn1c(SCC(N)=O)nc2ccccc21 | -1.3% (inactive)
43 | COc1ccc(NC(=O)CSc2nncc(=O)n2N)cc1OC | -3.35% (inactive)
44 | CCCCCCOC(=O)NCC(O)c1ccccc1 (centres undefined) | 29.3% (active)
45 | NC(=O)COc1ccc(C23CC4CC(CC(C4)C2)C3)cc1 | 32.3% (active)
46 | O=C(CO/N=C/c1ccc(OC(F)F)cc1)NCc1ccc(F)cc1 | -1.6% (inactive)
47 | CN(C)C(=O)c1coc2nc3ccccc3nc12 | 4.74% (inactive)
48 | O=C(NC1CCCC1)C1CCN(C(=O)Nc2cccc(Cl)c2)CC1 | -1.38% (inactive)

Row | SMILES | max response
49 | CC(C)OC(=O)c1c(NC(=O)c2ccco2)sc2c1CCCC2 | -0.728% (inactive)
50 | O=C(Nc1ccc(S(=O)(=O)NCC2CCCO2)cc1)c1ccc(F)cc1 (centres undefined) | -1.11% (inactive)
51 | COC(=O)c1ccc(/C=N/N2C(C)CCCC2C)cc1 (centres undefined) | 32.3% (active)
52 | COc1ccc2oc(=O)c(C(=O)NCc3ccccn3)cc2c1 | 30.2% (active)
53 | Cc1cccc(CSc2ccc(-c3cccs3)nn2)c1 | 35% (active)
54 | CCOC(=O)c1c(C)[nH]c(C)c1S(=O)(=O)NCCCc1ccco1 | -2.93% (inactive)
55 | c1ccc(C2CNCc3c2ccc2ccccc32)cc1 (centres undefined) | -1.66% (inactive)
56 | COC(=O)C1=C(C(=O)c2ccc(C)cc2)C(c2ccccc2)n2nnnc2N1 (centres undefined) | 2.04% (inactive)
57 | COc1cc(/C=N/NC(=O)Nc2ccccc2)ccc1OCCOc1ccccc1C | -1.6% (inactive)
58 | O=C(Nc1ccc(F)cc1)C(=O)c1cn(CC(=O)N2CCOCC2)c2ccccc12 | -0.871% (inactive)
59 | CNC(=O)c1ccc2nc(NC(C)=O)sc2c1 | 38% (active)
60 | Cc1cccc(N2CCN(C(=O)c3cccc(N4C(=O)C5C6C=CC(C6)C5C4=O)c3)CC2)c1C (centres undefined) | -6.3% (inactive)
61 | CC(C)C(=O)Nc1c2c(nn1-c1ccccc1)CSC2 | -1.75% (inactive)
62 | O=C(O)c1ccccc1C(=O)Nc1nc(-c2ccccc2)cs1 | -3.4% (inactive)
63 | COc1ccc(C(=O)Nc2cc(C)c(NC(=O)c3ccccc3OC)cn2)cc1 | 9.29% (inactive)
64 | CN(Cc1ccc(F)cc1Cl)S(=O)(=O)c1cccs1 | 15.3% (inactive)
65 | Cc1ccc(NC(=O)c2cc(-c3ccc(C)o3)nc3ccccc23)nc1 | -0.954% (inactive)
66 | COc1ccccc1CCCNC(=O)C1CCC(=O)N(CCN2CCOCC2)C1 (centres undefined) | -2.68% (inactive)
67 | CC(C)Oc1ccc(Oc2ccc(C(F)(F)F)cn2)cc1 | 10.2% (inactive)
68 | CCN1C(=O)/C(=c2\s/c(=C3\Sc4ccccc4N3C)c(=O)n2C)N(C)C1=S | 22.3% (active)
69 | COc1ccc2[nH]c(C(=O)N3CCN(C)CC3)c(C)c2c1 | 7.26% (inactive)
70 | Cc1ccc(NC2CCCN(C(=O)CCc3cn[nH]c3)C2)cc1C (centres undefined) | 2.58% (inactive)
71 | O=C(COc1ccc2c(C(F)(F)F)cc(=O)oc2c1)Nc1ccc2c(c1)OCCO2 | 5.22% (inactive)
72 | Cc1cccc(NC(=O)/C(=C\c2ccco2)NC(=O)c2ccccc2)c1 | 11.3% (inactive)

Row | SMILES | max response
73 | COc1ccc(-c2nn(-c3ccccc3)cc2/C=N/Nc2ccccn2)cc1OC | 14.8% (active)
74 | O=C(NC(Cc1c[nH]c2ccccc12)C(=O)O)/C(=C/c1ccco1)NC(=O)c1ccccc1 (centres undefined) | 7.91% (inactive)
75 | COc1ccc(NS(=O)(=O)c2cc(NC(=O)CC(=O)c3ccc([N+](=O)[O-])cc3)ccc2C)cc1 | -3.18% (inactive)
76 | NC1=NC[C@@H](Cc2ccc(O)cc2)N1CC1CCCCC1 | -4.36% (inactive)
77 | COC(=O)C1(C)NC(c2ccc(C)cc2)C2C(=O)N(c3ccc(F)cc3)C(=O)C21 (centres undefined) | 1.36% (inactive)
78 | O=C(CSC1=NCCS1)Nc1nc(-c2ccccc2)cs1 | 35.3% (active)
79 | O=C(NCc1ccc(Cl)cc1)c1cc(=O)nc2sc(-c3ccccc3)nn12 | -4.5% (inactive)
80 | CC(C)CN(C(=O)c1cccc(S(=O)(=O)N2CCCCC2)c1)C1CCS(=O)(=O)C1 (centres undefined) | -3.21% (inactive)
81 | CC1CCCN(S(=O)(=O)c2ccc(N(C(=O)c3cnccn3)C(C(=O)NC3CCCCC3)c3cccs3)cc2)C1 (centres undefined) | -3.46% (inactive)
82 | O=C(CSc1ccc(-c2ccco2)nn1)Nc1cccc(F)c1 | 26% (active)
83 | O=C(NCCCn1ccnc1)c1ccccc1F | 1.63% (inactive)
84 | O=C(COC(=O)c1c2c(nc3ccccc13)CCCC2)c1ccc(Br)s1 | 25% (active)
85 | CCOc1cc(C2/C(=C(/O)c3ccc(S(=O)(=O)N4CCCCC4)cc3)C(=O)C(=O)N2CCOC)ccc1O (centres undefined) | -6.09% (inactive)
86 | COC(=O)c1cc2c(N)c(C(=O)c3ccc(Cl)cc3)sc2nc1C(OC)OC | -3.14% (inactive)
87 | COc1cc(C(=O)NCCOC(=O)c2cccc(N(C)C)c2)cc(OC)c1OC | -1.25% (inactive)
88 | O=C(NC(=S)N1CCN(Cc2ccccc2)CC1)c1ccccc1 | 10.6% (inactive)
89 | CCCCN1C(=O)/C(=C(/C#N)C(N)=O)c2ccccc21 | -9.26% (inactive)
90 | Cc1nc2c(C(=O)NCc3cccs3)cnn2c(C)c1Cc1ccc(F)cc1 | 0.665% (inactive)
91 | C/C=C/C(=O)OCc1csc(CC(=O)Nc2ccccc2C)n1 | 7.73% (inactive)
92 | COc1cccc(C(=O)Nc2ccc(N3CCN(C(=O)c4ccco4)CC3)cc2)c1 | -5.64% (inactive)
93 | CCOC(=O)C1C(c2ccc(OC)c(OC)c2)c2c([nH][nH]c2=O)CC1(C)O (centres undefined) | -1.55% (inactive)
94 | O=C(NCc1cccnc1)c1cccc(-c2cc3ccccc3oc2=O)c1 | 12.9% (inactive)
